# Unmarked numbers belong to inactive results. Inconclusive results are not listed. A call without a number means that no potency is given here. The source made the active and inactive calls. Unless noted, the call rests on the fitted dose curve; in most records, active means well fitted curve in the direction sought with a large enough effect in the repeat runs; inconclusive means weak or mixed curves; inactive means no such curve, though single readings can be large; an effect the other way counts as inactive or inconclusive.
# What was measured:
# [1] = biological target: Progesterone receptor (Homo sapiens) (UniProt P06401); experiment: qHTS assay to identify small molecule agonists of the progesterone receptor (PR) signaling pathway (AID 1346784; calls by dose curve; further: nearly all actives have a fitted effect of over 30% in size)
# Sequence of Progesterone receptor (Homo sapiens) (P06401 whole entry, looked up): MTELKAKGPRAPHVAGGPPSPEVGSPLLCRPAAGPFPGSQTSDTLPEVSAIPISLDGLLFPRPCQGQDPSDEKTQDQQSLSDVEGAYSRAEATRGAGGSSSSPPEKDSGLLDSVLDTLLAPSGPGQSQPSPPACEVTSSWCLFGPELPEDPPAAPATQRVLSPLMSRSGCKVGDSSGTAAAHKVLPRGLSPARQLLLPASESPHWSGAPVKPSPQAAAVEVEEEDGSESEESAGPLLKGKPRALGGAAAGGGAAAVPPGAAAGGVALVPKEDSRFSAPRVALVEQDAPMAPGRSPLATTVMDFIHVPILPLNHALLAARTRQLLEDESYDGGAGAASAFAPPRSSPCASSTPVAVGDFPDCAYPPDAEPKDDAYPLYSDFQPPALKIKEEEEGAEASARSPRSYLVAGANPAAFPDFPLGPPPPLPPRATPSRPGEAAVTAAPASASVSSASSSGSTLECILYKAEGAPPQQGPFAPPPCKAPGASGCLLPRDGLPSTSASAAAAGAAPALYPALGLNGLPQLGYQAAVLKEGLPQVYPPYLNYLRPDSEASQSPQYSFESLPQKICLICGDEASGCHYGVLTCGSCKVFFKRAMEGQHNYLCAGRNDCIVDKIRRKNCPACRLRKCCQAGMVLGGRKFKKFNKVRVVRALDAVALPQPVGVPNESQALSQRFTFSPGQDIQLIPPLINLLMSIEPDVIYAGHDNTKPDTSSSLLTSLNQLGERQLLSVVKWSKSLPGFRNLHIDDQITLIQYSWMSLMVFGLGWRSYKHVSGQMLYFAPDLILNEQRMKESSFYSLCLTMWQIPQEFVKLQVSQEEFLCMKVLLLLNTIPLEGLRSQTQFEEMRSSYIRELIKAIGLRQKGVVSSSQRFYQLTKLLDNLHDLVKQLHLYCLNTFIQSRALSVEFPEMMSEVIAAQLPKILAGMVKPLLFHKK
# In short: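 Agonist mode, quantitative HTS format in a HEK 293T line expressing a UAS-controlled beta-lactamase reporter; 16 hr compound exposure at 37C in 2% charcoal-stripped FBS, then LiveBLAzer B/G FRET fluorescence.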
# [2] = qHTS assay to identify small molecule antagonists of the progesterone receptor (PR) signaling pathway - cell viability counter screen (AID 1346798); further: nearly all actives have a fitted effect of over 50% in size; further: potency means the concentration at half of the fitted maximal effect
# In short: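 Same-well multiplex: after 16 hr at 37C with compound and R5020 stimulation, HEK293T cells carrying a UAS-bla reporter received LiveBLAzer substrate (2 hr RT), then CellTiter-Glo (30 min RT) for luminescent viability.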
# [3] = qHTS assay to identify small molecule antagonists of the TGF-beta/Smad signaling pathway - cell viability counter screen (AID 1346824); further: nearly all actives have a fitted effect of over 50% in size; further: potency means the concentration at half of the fitted maximal effect
# In short: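 SBE-bla HEK 293T cells, incubated overnight, then compound plus 0.25 ng/mL TGF-beta1 (stock added) for 5 hr at 37 C. Viability was read in the same wells by CellTiter-Glo luminescence after 30 min at room temperature.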
# [4] = qHTS assay to identify small molecule agonists of the TGF-beta/Smad signaling pathway (AID 1346859; active means well fitted activation curve with a large enough effect in the signal ratio in the repeat runs, not every such curve was filed as active; the % refers to the signal ratio; further: series mostly up to about 77 µM)
# In short: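 Smad-responsive beta-lactamase reporter cells (HEK 293T) received compounds from DMSO stocks after overnight attachment, were incubated 5 hr, then treated 2 hr with FRET substrate before dual-emission fluorescence measurement (405 nm excitation).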
# [5] = biological target: Thyrotropin-releasing hormone receptor (Homo sapiens) (UniProt P34981); experiment: qHTS assay to identify small molecule antagonists of the thyrotropin-releasing hormone receptor (TRHR) signaling pathway (AID 1346877; active means well fitted inhibition curve with a large enough effect in the repeat runs, not every such curve was filed as active; further: series mostly up to about 51 µM)
# Sequence of Thyrotropin-releasing hormone receptor (Homo sapiens) (P34981 whole entry, looked up): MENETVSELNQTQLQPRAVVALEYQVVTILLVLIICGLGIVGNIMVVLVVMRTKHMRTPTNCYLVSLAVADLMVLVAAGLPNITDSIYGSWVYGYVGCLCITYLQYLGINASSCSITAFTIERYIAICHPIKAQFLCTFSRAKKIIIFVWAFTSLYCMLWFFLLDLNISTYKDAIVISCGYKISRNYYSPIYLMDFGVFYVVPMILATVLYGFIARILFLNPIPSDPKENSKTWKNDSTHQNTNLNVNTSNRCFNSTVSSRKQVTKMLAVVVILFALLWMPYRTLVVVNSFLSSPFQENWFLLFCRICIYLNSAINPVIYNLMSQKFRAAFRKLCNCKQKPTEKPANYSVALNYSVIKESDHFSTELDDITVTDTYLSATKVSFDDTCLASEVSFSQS
# In short: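 TRHR-expressing HEK293 cells were seeded, cultured 18 h at 37 °C, then loaded with calcium dye for 2 h. Compounds were pre-incubated 5 min at room temperature before 1 nM TRH (final) was added, and kinetic fluorescence was recorded for 3 min.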
# [6] = biological target: Thyrotropin-releasing hormone receptor (Homo sapiens) (UniProt P34981); experiment: qHTS assay to identify small molecule agonists of the thyrotropin-releasing hormone receptor (TRHR) signaling pathway (AID 1346891; calls by dose curve; further: series mostly up to about 58 µM)
# In short: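 Agonist-mode calcium mobilisation screen: TRHR-transfected HEK293 cells cultured overnight (18 h), dye-loaded for 2 h at 37 °C, exposed to compounds, and monitored by fluorescence for 3 min.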
# [7] = Caspase-3/7 induction in HepG2 cells by small molecules, qHTS assay (AID 1346978); further: nearly all actives have a fitted effect of over 15% in size; further: potency means the concentration at half of the fitted maximal effect
# In short: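 Wild-type HepG2 cells, 2,000/well, settled 5 hr at 37 C and 5% CO2, then compound-treated for 17 hr; caspase-3/7 activity read by luminescent Caspase-Glo 3/7 after 30 min at room temperature.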
# [8] = Caspase-3/7 induction in CHO-K1 cells by small molecules, qHTS cell viability counter screen (AID 1346979); further: nearly all actives have a fitted effect of over 35% in size; further: potency means the concentration at half of the fitted maximal effect
# In short: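 In the same wells as the caspase read, viability of compound-treated wild-type CHO-K1 cells was assessed using CellTiter-Fluor, added after 16hr at 37C and measured by fluorescence following 1hr further incubation.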
# [9] = Caspase-3/7 induction in CHO-K1 cells by small molecules, qHTS assay (AID 1346980); further: nearly all actives have a fitted effect of over 15% in size; further: potency means the concentration at half of the fitted maximal effect
# In short: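 Wild-type CHO-K1 cells exposed to compounds for 17hr at 37 C, 5% CO2. Caspase-3/7 activity then measured by Caspase-Glo 3/7 luminescence after 30min at room temperature.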
# [10] = Caspase-3/7 induction in HepG2 cells by small molecules, qHTS cell viability counter screen (AID 1346981); further: nearly all actives have a fitted effect of over 30% in size; further: potency means the concentration at half of the fitted maximal effect
# In short: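 Wild-type HepG2 cells (2,000/well) were allowed to settle for 5 hr at 37 C, 5% CO2, then dosed with compounds in DMSO by pin transfer. After 16 hr at 37 C, CellTiter-Fluor was added and fluorescence read 1 hr later.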
# [11] = biological target: Nuclear receptor subfamily 1 group I member 2 (Homo sapiens) (UniProt O75469); experiment: Human pregnane X receptor (PXR) small molecule agonists, qHTS assay (AID 1346982); further: nearly all actives have a fitted effect of over 35% in size; further: potency means the concentration at half of the fitted maximal effect
# Sequence of Nuclear receptor subfamily 1 group I member 2 (Homo sapiens) (O75469 whole entry, looked up): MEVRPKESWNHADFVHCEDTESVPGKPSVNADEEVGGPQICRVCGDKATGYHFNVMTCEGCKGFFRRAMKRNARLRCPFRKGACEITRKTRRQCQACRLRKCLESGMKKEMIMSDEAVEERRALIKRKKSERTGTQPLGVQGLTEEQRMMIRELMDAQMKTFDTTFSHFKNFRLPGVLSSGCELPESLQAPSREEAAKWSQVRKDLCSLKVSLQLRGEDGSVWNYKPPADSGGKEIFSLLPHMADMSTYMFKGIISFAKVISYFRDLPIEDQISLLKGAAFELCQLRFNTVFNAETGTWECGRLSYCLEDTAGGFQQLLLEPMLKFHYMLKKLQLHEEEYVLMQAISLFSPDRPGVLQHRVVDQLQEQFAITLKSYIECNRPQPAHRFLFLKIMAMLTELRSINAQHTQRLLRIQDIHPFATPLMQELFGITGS
# In short: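 PXR-Luc HepG2 cells (CYP3A4 promoter-driven luciferase) were seeded in medium with 5% charcoal-stripped FBS, left 5 hr at 37 C, then exposed to compounds in DMSO for 24 hr. Luminescence was read after ONE-Glo addition.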
# [12] = biological target: Cytochrome P450 2D6 (Homo sapiens) (UniProt P10635); experiment: Cytochrome P450 Family 2 Subfamily D Member 6 (CYP2D6) small molecule antagonists: luciferase reporter qHTS assay (AID 1671196); further: nearly all actives have a fitted effect of over 50% in size; further: potency means the concentration at half of the fitted maximal effect
# Sequence of Cytochrome P450 2D6 (Homo sapiens) (P10635 whole entry, looked up): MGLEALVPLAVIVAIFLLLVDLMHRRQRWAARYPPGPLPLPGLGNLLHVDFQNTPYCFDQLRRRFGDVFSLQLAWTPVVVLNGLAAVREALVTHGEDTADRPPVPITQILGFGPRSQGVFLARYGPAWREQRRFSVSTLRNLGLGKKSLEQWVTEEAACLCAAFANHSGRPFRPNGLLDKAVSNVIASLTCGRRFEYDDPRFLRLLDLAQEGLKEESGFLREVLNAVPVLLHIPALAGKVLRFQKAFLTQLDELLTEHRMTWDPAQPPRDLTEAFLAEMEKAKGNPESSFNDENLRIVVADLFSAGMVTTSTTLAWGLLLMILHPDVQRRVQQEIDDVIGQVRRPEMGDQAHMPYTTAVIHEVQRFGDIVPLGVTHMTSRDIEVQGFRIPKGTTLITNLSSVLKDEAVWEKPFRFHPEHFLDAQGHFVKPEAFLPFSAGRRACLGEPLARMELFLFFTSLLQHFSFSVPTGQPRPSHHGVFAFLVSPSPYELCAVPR
# In short: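 CYP2D6 enzyme–substrate mix was held with compound for 10 min at room temperature, then NADPH regeneration solution was added and the reaction ran 1 h at room temperature. Luciferin product was detected by luminescence after 20 min with detection reagent.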
# [13] = biological target: Progesterone receptor (Homo sapiens) (UniProt P06401); experiment: qHTS assay to identify small molecule antagonists of the progesterone receptor (PR) signaling pathway (AID 1346795; active means well fitted inhibition curve with a large enough effect in the signal ratio in the repeat runs, not every such curve was filed as active; the % refers to the signal ratio; further: potency means the concentration at half of the fitted maximal effect)
# In short: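 HEK293T PR-UAS-bla reporter cells in charcoal-stripped serum (2%) received compound after a 6 hr settling period, followed by R5020 agonist at 1 nM final; 16 hr incubation preceded the FRET substrate step and fluorescence measurement.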
# [14] = qHTS assay to identify small molecule agonists of the TGF-beta/Smad signaling pathway - cell viability counter screen (AID 1346829); further: nearly all actives have a fitted effect of over 45% in size; further: potency means the concentration at half of the fitted maximal effect
# In short: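 After overnight seating at 37 C and 5% CO2, reporter cells got compounds for 5 hr and FRET substrate for 2 hr; cell viability then came from CellTiter-Glo luminescence.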
# [15] = Human pregnane X receptor (PXR) small molecule agonists, qHTS cell viability counter screen (AID 1346977); further: nearly all actives have a fitted effect of over 50% in size; further: potency means the concentration at half of the fitted maximal effect
# In short: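 Measures live-cell protease fluorescence (CellTiter-Fluor) in PXR-Luc HepG2 cells treated 24hr with compounds at 37C. Cells had 5hr to attach before pin transfer of DMSO solutions.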
# [16] = qHTS assay to identify small molecule agonists of the estrogen receptor alpha (ER-alpha) signaling pathway in the presence of an antagonist - cell viability counter screen (AID 1259386);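 further: cells exposed to compounds for 22 h at 37 °C before the viability read; nearly all actives have a fitted effect of over 30% in size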; further: potency means the concentration at half of the fitted maximal effect
# In short: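 VM7Luc4E2 cells (endogenous full-length ER-alpha, 4×ERE-luciferase) were held 5 days in phenol red-free medium with 10% charcoal-stripped FBS, plated, then given 10.0nM ICI-182,780 and compounds at 15 concentrations for 22hr at 37C; viability read by CellTiter-Fluor fluorescence.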
# [17] = qHTS assay to identify small molecule agonists of the progesterone receptor (PR) signaling pathway - cell viability counter screen (AID 1346799; calls by dose curve; further: nearly all actives have a fitted effect of over 45% in size; further: potency means the concentration at half of the fitted maximal effect)
# In short: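 Counter screen for cytotoxicity: compound-treated PR-UAS-bla HEK293T cells (16 hr, 37C, 5% CO2) were assayed with CellTiter-Glo, luminescence measured after 30 min at room temperature.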
# [18] = biological target: Nuclear receptor subfamily 1 group I member 2 (Rattus norvegicus) (UniProt Q9R1A7); experiment: Rat pregnane X receptor (rPXR) activation by small molecules, qHTS assay (AID 1346983); conditions: rPXR luciferase reporter cells, One-Glo luminescence, 24 h; max activation: hits give high values; further: nearly all actives have a fitted effect of over 20% in size; further: potency means the concentration at half of the fitted maximal effect
# Sequence of Nuclear receptor subfamily 1 group I member 2 (Rattus norvegicus) (Q9R1A7 whole entry, looked up): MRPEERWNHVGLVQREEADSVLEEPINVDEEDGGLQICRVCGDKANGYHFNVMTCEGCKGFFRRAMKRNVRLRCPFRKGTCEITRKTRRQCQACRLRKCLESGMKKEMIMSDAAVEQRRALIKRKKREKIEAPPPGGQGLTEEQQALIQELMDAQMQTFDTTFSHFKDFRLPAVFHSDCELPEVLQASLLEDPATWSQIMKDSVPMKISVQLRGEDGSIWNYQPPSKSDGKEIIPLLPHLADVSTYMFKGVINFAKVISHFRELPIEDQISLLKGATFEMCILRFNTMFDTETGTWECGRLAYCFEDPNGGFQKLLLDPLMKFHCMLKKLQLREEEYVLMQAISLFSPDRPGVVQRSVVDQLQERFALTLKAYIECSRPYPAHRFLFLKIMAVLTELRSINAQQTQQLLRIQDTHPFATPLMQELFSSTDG
# In short: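 Cell-based rPXR activation assay: rPXR cells, 2,000 per well, rested 5hr at 37 C, then exposed to compounds in DMSO for 24 hr at 37 C. Luciferase activity read by One-Glo luminescence after 30 min at room temperature.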
# [19] = biological target: Nuclear receptor subfamily 1 group I member 2 (Homo sapiens) (UniProt O75469); experiment: Human pregnane X receptor (PXR) activation by small molecules, qHTS assay (AID 1346985); further: nearly all actives have a fitted effect of over 40% in size; further: potency means the concentration at half of the fitted maximal effect
# In short: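 DPX-2 cells (HepG2 co-transfected with a PXR response element and a CYP3A4-promoter luciferase construct) were seeded at 2,000 per well, rested 5 hr at 37C, then exposed to DMSO-dissolved compounds for 24 hr. Activation was read as luciferase luminescence.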
# [20] = biological target: Nuclear receptor subfamily 1 group I member 2 (Homo sapiens) (UniProt O75469); experiment: CYP3A4 induction through human pregnane X receptor (PXR) by small molecules, qHTS assay (AID 1346984); further: potency means the concentration at half of the fitted maximal effect; nearly all actives have a fitted effect of over 40% in size
# In short: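 DPX-2 cells (HepG2 co-transfected with PXR and CYP3A4 promoter-luciferase) treated with compounds 24 h at 37C; luciferin-IPA CYP3A4 substrate 3uM final added for 3 h, then One-Glo; luminescence read. qHTS format.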
smiles,measurement,setting,value
C[n+]1ccn(Cc2ccccc2)c1,Potency,[1],inactive
same,Potency,[2],inactive
same,Potency,[3],inactive
same,Potency,[4],inactive
same,Potency,[5],inactive
same,Potency,[6],inactive
same,Potency,[7],inactive
same,Potency,[8],inactive
same,Potency,[9],inactive
same,Potency,[10],inactive
same,Potency,[11],30.5 µM (active)
same,Potency,[12],31.6 µM (active)
CC(C)CCCCCCCCCCCCCCC(=O)O,Potency,[1],inactive
same,Potency,[13],inactive
same,Potency,[2],inactive
same,Potency,[3],inactive
same,Potency,[14],inactive
same,Potency,[4],inactive
same,Potency,[5],inactive
same,Potency,[6],inactive
same,Potency,[15],inactive
same,Potency,[7],inactive
same,Potency,[8],inactive
same,Potency,[9],inactive
same,Potency,[10],inactive
same,Potency,[11],inactive
same,Potency,[12],inactive
CC(C)(C)CC(C)(C)c1ccc(O)c(Cc2ccc(Cl)cc2Cl)c1,Potency,[16],29.8 µM (active)
same,Potency,[17],33.5 µM (active)
same,Potency,[3],21.3 µM (active)
same,Potency,[14],19 µM (active)
same,Potency,[5],inactive
same,Potency,[6],inactive
same,Potency,[15],18.8 µM (active)
same,Potency,[7],26.6 µM (active)
same,Potency,[8],18.8 µM (active)
same,Potency,[9],21.1 µM (active)
same,Potency,[10],29.8 µM (active)
same,Potency,[11],2.37 µM (active)
same,max activation,[18],-0.0398%
C/C=C1/C(=O)C[C@H]2[C@@H]3CCC4=CC(=O)CC[C@]4(C)[C@H]3CC[C@]12C,Potency,[16],inactive
same,Potency,[3],inactive
same,Potency,[14],inactive
same,Potency,[8],60.9 µM (active)
same,Potency,[9],inactive
[Cl][Au]([Cl])[Cl],Potency,[16],43.3 µM (active)
same,Potency,[3],inactive
same,Potency,[14],54.9 µM (active)
same,Potency,[5],inactive
same,Potency,[6],inactive
same,Potency,[15],13.7 µM (active)
same,Potency,[7],inactive
same,Potency,[8],24.3 µM (active)
same,Potency,[9],inactive
same,Potency,[10],68.6 µM (active)
CCC1=C[C@@H]2CN(C1)Cc1c([nH]c3ccccc13)[C@@](C(=O)OC)(c1cc3c(cc1OC)N(C)[C@H]1[C@@](O)(C(=O)OC)[C@H](OC(C)=O)[C@]4(CC)C=CCN5CC[C@]31[C@@H]54)C2,Potency,[1],inactive
same,Potency,[13],0.944 µM (active)
same,Potency,[3],inactive
same,Potency,[14],inactive
same,Potency,[4],inactive
same,Potency,[5],inactive
same,Potency,[6],inactive
same,Potency,[15],13.3 µM (active)
same,Potency,[8],0.668 µM (active)
same,Potency,[9],inactive
same,Potency,[10],13.3 µM (active)
same,Potency,[18],3.55 µM (active)
same,Potency,[19],8.91 µM (active)
same,Potency,[12],inactive
CCCCCCCC[N+](CCCCCCCC)(CCCCCCCC)CCCCCCCC,Potency,[16],12.2 µM (active)
same,Potency,[2],30.6 µM (active)
same,Potency,[3],48.9 µM (active)
same,Potency,[14],43.6 µM (active)
same,Potency,[5],inactive
same,Potency,[15],5.44 µM (active)
same,Potency,[7],15.3 µM (active)
same,Potency,[8],8.62 µM (active)
same,Potency,[10],21.6 µM (active)
same,Potency,[11],3.06 µM (active)
On1ccccc1=S,Potency,[13],0.539 µM (active)
same,Potency,[2],0.605 µM (active)
same,Potency,[17],0.959 µM (active)
same,Potency,[3],inactive
same,Potency,[14],inactive
same,Potency,[4],inactive
same,Potency,[5],inactive
same,Potency,[6],inactive
same,Potency,[15],0.762 µM (active)
same,Potency,[7],1.71 µM (active)
same,Potency,[8],0.428 µM (active)
same,Potency,[9],inactive
same,Potency,[10],15.2 µM (active)
O=C(NOCC1CC1)c1ccc(F)c(F)c1Nc1ccc(I)cc1Cl,Potency,[3],inactive
same,Potency,[14],inactive
same,Potency,[4],inactive
same,Potency,[5],inactive
same,Potency,[6],inactive
same,Potency,[15],18.8 µM (active)
same,Potency,[8],18.8 µM (active)
same,Potency,[9],inactive
same,Potency,[10],26.6 µM (active)
same,Potency,[11],inactive
O=C(Nc1ccc(Oc2ccc(Cl)cc2)c(Cl)c1)c1cc(I)cc(I)c1O,Potency,[13],23.7 µM (active)
same,Potency,[3],inactive
same,Potency,[4],inactive
same,Potency,[5],inactive
same,Potency,[6],inactive
same,Potency,[7],inactive
same,Potency,[8],inactive
same,Potency,[9],inactive
same,Potency,[11],26.6 µM (active)
same,max activation,[18],-12.9%
same,Potency,[20],22.4 µM (active)
same,Potency,[19],22.4 µM (active)
same,Potency,[12],inactive
CCc1cc(Cc2cc(CC)c(N)c(CC)c2)cc(CC)c1N,Potency,[2],68.6 µM (active)
same,Potency,[17],54.5 µM (active)
same,Potency,[3],inactive
same,Potency,[14],inactive
same,Potency,[4],inactive
same,Potency,[5],inactive
same,Potency,[15],27.3 µM (active)
same,Potency,[7],inactive
same,Potency,[8],27.3 µM (active)
same,Potency,[11],21.7 µM (active)
O=C1Cc2cc(CCN3CCN(c4nsc5ccccc45)CC3)c(Cl)cc2N1,Potency,[13],inactive
same,Potency,[2],inactive
same,Potency,[17],inactive
same,Potency,[3],inactive
same,Potency,[14],inactive
same,Potency,[4],inactive
same,Potency,[5],inactive
same,Potency,[6],inactive
same,Potency,[7],inactive
same,Potency,[9],inactive
same,Potency,[10],inactive
same,max activation,[18],-10.8%
same,Potency,[19],inactive
same,Potency,[12],inactive
N=C1N=C(N)c2cc3ccccc3cc21,Potency,[2],27.3 µM (active)
same,Potency,[17],27.3 µM (active)
same,Potency,[5],inactive
same,Potency,[6],inactive
same,Potency,[15],15.8 µM (active)
same,Potency,[8],25.8 µM (active)
same,Potency,[10],19.3 µM (active)
same,Potency,[11],12.2 µM (active)
same,Potency,[12],32.6 µM (active)
ON=C1CCCC1,Potency,[13],inactive
same,Potency,[2],inactive
same,Potency,[17],63.3 µM (active)
same,Potency,[14],inactive
same,Potency,[4],inactive
same,Potency,[5],inactive
same,Potency,[15],inactive
same,Potency,[7],inactive
same,Potency,[8],inactive
same,Potency,[9],inactive
same,Potency,[10],inactive
same,Potency,[11],inactive

# Source: PubChem BioAssay (Tox21)
